S1P3 antag – antagonists of human S1P3 receptor. CHO S1P3 NFAT-BLA reporter, FRET fluorescence, antagonist mode. Q99500. AID 485. 0.27% of 170,000 active. inhibition, % at 4.98 µM;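 active = inhibition above the plate cutoff, the mean inhibition of test wells on that plate plus 3 SD, cut at about 28% in these data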;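 note: cells challenged with S1P at its EC80 of 0.8 µM; blue over green emission ratio from cleaved BLA substrate after 4 h stimulation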
S1P4 antagonist – human S1P4 receptor antagonism; AID 1510; 0.26% of 220,000 active; inhibition, % at 4.98 µM; O95977; S1P4-expressing cells, antagonist mode, reporter read-out; in the data active = inhibition above about 29%
PGE2 EP2 inh – EP2 receptor (human) inhibition; C6 glioma cells expressing human EP2, cAMP TR-FRET; cells stimulated with saturating PGE2; AID 1422; inhibition, % at 25 µM; 0.52% of 260,000 active;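 active = percent inhibition above 40 after rounding to a whole number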;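 note: rat C6 glioma host cells with rolipram phosphodiesterase inhibitor present; the protocol text gives 20 µM as final concentration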
Target sequence (P43116 whole entry, looked up): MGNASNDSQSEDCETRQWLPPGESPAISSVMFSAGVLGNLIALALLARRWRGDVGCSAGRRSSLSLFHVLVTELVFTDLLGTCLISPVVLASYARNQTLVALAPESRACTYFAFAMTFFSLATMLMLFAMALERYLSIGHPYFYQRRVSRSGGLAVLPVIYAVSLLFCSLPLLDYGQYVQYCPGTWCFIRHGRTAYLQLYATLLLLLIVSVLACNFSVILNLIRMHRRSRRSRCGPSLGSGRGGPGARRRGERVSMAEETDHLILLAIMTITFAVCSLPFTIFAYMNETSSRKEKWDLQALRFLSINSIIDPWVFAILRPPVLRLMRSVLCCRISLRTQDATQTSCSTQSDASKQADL
S1P4 ag – human S1P4 receptor agonism. AID 1509. O95977. activation, % at 4.98 µM. S1P4-expressing cell line, agonist reporter assay. 0.35% of 220,000 active; in the data active = activation above about 11%
EP2 mod – modulates human prostaglandin E2 receptor EP2 signaling; AID 940; P43116; EP2-expressing cells, cAMP HTRF FRET, PGE2 co-stimulation; induction, % at 25 µM; 0.83% of 260,000 active;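 active = compounds whose cAMP rise, as percent of the full-agonist control response, exceeds 60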;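 note: rat C6 glioma line stably carrying human EP2 under a CMV promoter; the protocol text gives 20 µM as final concentration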
Numbers stand for hits; – = inactive; · = no result shown; ! = not active in a repeat. A selection: hits, their analogues and other compounds. The true share with any hit is near 2%.

SMILES	S1P3 antag	S1P4 antagonist	PGE2 EP2 inh	S1P4 ag	EP2 mod
CCOc1ccc(-c2cc(-c3ccc(OC)c(OC)c3)c(C#N)c(N)n2)cc1	·	·	–	·	80
CCCCCCc1c(O)c2ccccc2[nH]c1=O	–	–	–	–	–
O=C1c2ccsc2SCCN1Cc1ccc(Cl)cc1	·	–	–	–	–
Cc1ccc2cc(C(c3nnnn3C3CCCCC3)N3CCOCC3)c(=O)[nH]c2c1 (centres undefined)	·	·	–	·	–
COC(=O)c1c(NC(=O)c2cccc(OC)c2)sc(C(=O)NC2CCCCC2)c1C	·	·	–	·	–
CCC(CC)C(=O)Nc1cccc(-c2nc3ccccc3o2)c1	61	–	–	–	–
CN1CCN(CN2C(=O)[C@H]3[C@H]4C=C[C@@H]([C@@H]3C2=O)[C@H]2[C@@H]3C(=O)N(CN5CCN(C)CC5)C(=O)[C@@H]3[C@@H]42)CC1	·	·	53	·	–
Cc1nc(SCc2c(F)cccc2Cl)c2c(=O)n(C)c(=O)n(C)c2n1	–	–	–	–	62
COc1cccc2c1C(CO)N1C(C#N)C3CC(C(=O)O)C(C1C2)N3C (centres undefined)	–	94	–	–	–
C[C@H]1[C@H](C)OC(=O)C[C@H](O)C[C@H](O)C[C@H](O)CC[C@H](O)[C@H](O)CC(=O)C[C@H](O)[C@H](C(=O)O)[C@H](O)C[C@H](O[C@H]2O[C@@H](C)[C@H](O)[C@@H](N)[C@@H]2O)C=CC=CC=CC=CCCC=CC=C[C@@](C)(O)[C@H]1O	·	·	44	·	–
c1cncc(-c2noc(C34CC5CC(CC(C5)C3)C4)n2)c1	–	–	–	–	63
O/N=C/c1ccc2cccc(O)c2n1	–	–	–	–	–
CC(CCC(=O)O)(c1cc(Br)c(O)c(Br)c1)c1cc(Br)c(O)c(Br)c1	·	·	39.7	·	–
NC[C@H](O)c1ccc(O)c(O)c1	·	·	–	·	72
COc1ccc(S(=O)(=O)N(CC(=O)N2CCCCC2)c2ccccc2)cc1OC	·	·	–	·	–
Cc1ccc(N=Nc2c(O)c(S(=O)(=O)O)cc3cc(S(=O)(=O)O)ccc23)c(C)c1	·	·	42	·	–
CN1CCC(CN(C)Cc2ccc(C3=CC(C)(C)NC(C)(C)C3)s2)C1 (centres undefined)	·	·	–	·	–
Cc1cccc2cc(CN(Cc3ccccc3)C(=S)NCc3ccco3)c(=O)[nH]c12	·	·	–	·	–
CCC(=O)NCCCn1c(-c2cccnc2C)cc2cccnc21	·	·	–	·	–
CCC1CCCCN1C(=O)Cn1nc(C)n2c(cc3ccsc32)c1=O (centres undefined)	·	·	·	·	–
O=S(=O)(Nc1cc(Cl)ccc1N1CCCCC1)c1cccs1	–	–	–	–	–
COC1=C(OC)C(=O)C(CCCCCCCCCCO)=C(C)C1=O	–	–	–	–	·
Cc1nc2ccc(NC(=O)c3ccc(Cl)s3)cc2s1	55.8	–	–	–	–
CC(C)c1ccc(NC(=O)COc2ccccn2)cc1	–	–	95.0	–	–
CC(=O)Nc1cccc(-c2nc3ccccc3c(=O)o2)c1	84	–	–	–	–
SMILES	S1P3 antag	S1P4 antagonist	PGE2 EP2 inh	S1P4 ag	EP2 mod
CN1[C@@H]2CC(OC(=O)[C@@H](CO)c3ccccc3)C[C@H]1[C@H]1O[C@H]12 (some centres undefined)	·	·	52	·	–
CCOc1ccc(N=c2oc3c(OC)cccc3cc2C(=O)Nc2nccs2)cc1	·	·	–	·	–
CCOC(=O)C1CCN(C(=O)CN(c2ccc(CC)cc2)S(C)(=O)=O)CC1	·	·	–	·	–
CC(C)(C(=O)N1CCC(Nc2nc3c(c(=O)[nH]2)CCCC3)CC1)c1ccc(Cl)cc1	·	·	–	·	–
O=C(Nc1nc2c(Br)cc(Br)cc2c(=O)s1)c1ccco1	–	–	–	–	65
COc1ccc(OC)c(C(c2nnnn2C2CCCC2)N2CCN(c3ccccc3F)CC2)c1 (centres undefined)	–	–	–	–	66!
COc1ccc2nc(CN3CCc4nc(N5CCC(C)CC5)[nH]c(=O)c4C3)ccc2c1	·	·	–	·	–
O=C(Nc1ccccc1N1CCCCC1)c1cccs1	–	–	–	–	61
C/C(Cl)=C\CSc1nc2c(c(=O)[nH]c(=O)n2C)n1Cc1cccc(C)c1	·	·	–	·	86.5
O=C(Cc1cccs1)Nc1cccc(-c2nc3cc4ccccc4cc3[nH]2)c1	–	–	117	–	–
CCOc1ccc2[nH]c(=O)c(CN(Cc3ccccc3)C(CC)c3nnnn3C3CCCC3)cc2c1 (centres undefined)	·	·	–	·	62
COc1cc(NS(=O)(=O)c2ccc(C)cc2)ccc1-n1cnnn1	–	–	152.5	–	–
COc1ccc(-c2nc(-c3ccc(O)cc3O)cs2)cc1OC	–	–	82.2	–	–
CC(C)CCC[C@@H](C)[C@@H]1CC[C@@H]2[C@H]3CC[C@H]4C[C@@H](N)CC[C@]4(C)[C@@H]3CC[C@]21C	·	·	41	·	–
Cc1onc(-c2ccccc2)c1C(=O)NCc1ccco1	–	–	–	–	–
Cc1ccc(S(=O)(=O)n2nc(-c3cccnc3)nc2N)cc1	–	–	–	–	–
COc1ccc(-c2cc(-c3ccc(C)cc3)nc(N)c2C#N)cc1OC	·	·	–	·	–
C(=N\N1CCN(C2c3ccccc3-c3ccccc32)CC1)/c1ccncc1	·	–	–	–	61
Cc1ccc(C(=O)Oc2oc(-c3ccccc3)nc2C=Nc2ccc(N(C)C)cc2)cc1	–	–	42	–	–
O=C(Nc1nc(-c2cccs2)cs1)c1ccco1	–	–	–	–	–
COC(=O)c1c(NC(=O)c2ccc(OC)c(OC)c2)sc(C(=O)Nc2ccc(F)cc2)c1C	·	·	–	·	–
O=C1c2ccccc2-c2c(NCCc3ccccc3)c(=O)[nH]c3cccc1c23	·	·	–	·	66
O=C(CCC1CCCCC1)NCc1ccncc1	82	–	–	–	–
O=C(O)c1c2ccccc2cc2ccccc12	·	·	–	·	–
CN(C)c1ncc(CN(Cc2ccccc2F)C2CC(C)(C)NC(C)(C)C2)cn1	·	·	–	·	–
SMILES	S1P3 antag	S1P4 antagonist	PGE2 EP2 inh	S1P4 ag	EP2 mod
CN(CCc1ccccn1)c1ccc2c(c1)C(=O)c1ccccc1-2	·	·	74.6	·	–
CCOC(=O)c1c(NC(=O)c2ccccc2N(C)S(=O)(=O)c2ccccc2)sc2c1CCCC2	–	–	–	–	–
Cc1cccc(C2(O)CCN(CC(O)c3ccc4c(c3)CCC4)CC2)c1 (centres undefined)	·	·	–	·	–
C=CCn1c(=O)c(C(=O)Nc2ccc(C(=O)OCC)cc2)c(O)c2ccccc21	·	·	–	·	–
Cc1cc2cc3c(cc2nc1SCC(=O)Nc1cccc(C)c1C)OCO3	·	·	–	·	–
COc1cc(/C=N/N2CCN(C3c4ccccc4-c4ccccc43)CC2)ccc1O	·	–	–	–	–
CCc1nnc(NC(=O)CSc2nc3cc(C)c(C)cc3cc2CC)s1	·	·	–	·	68.7
CC(C)NCC(O)c1ccc(O)c(O)c1 (centres undefined)	·	·	–	·	76
CCOC(=O)CSc1ccc(-c2nc3cc(C)c(C)cc3[nH]2)cn1	·	–	57.3!	–	–
O=C1NN=C(CC(=O)N2CC[C@@H](c3ccccc3)[C@H](O)C2)C2C=CC=CC12 (some centres undefined)	·	·	–	·	–
O=C(/C=C/c1ccccc1)N(Cc1nc2ccccc2c(=O)[nH]1)Cc1cccs1	·	·	–	·	63.0
CCOc1ccc2[nH]c(=O)c(CN(Cc3cccs3)C(CC)c3nnnn3C(C)(C)CC)cc2c1 (centres undefined)	–	–	–	–	–
Cc1ccc(-c2nnn(CC(=O)N(c3cccc(F)c3)C(C(=O)NC(C)(C)C)c3ccc(C)o3)n2)o1 (centres undefined)	·	·	–	·	–
CCNC(=S)N(Cc1ccc(OC)cc1)Cc1cc2cc(C)c(C)cc2[nH]c1=O	·	·	–	·	–
CC1(C)Cc2c(C#N)c(NCc3ccco3)nc(-c3ccco3)c2CO1	·	–	–	–	–
CCC(c1nnnn1C1CCCC1)N(Cc1ccc(C)cc1)Cc1cc2ccc(C)cc2[nH]c1=O (centres undefined)	·	·	–	·	–
Cc1nnc2sc(-c3cccc(NC(=O)C(C)C)c3)nn12	·	·	–	·	–

From PubChem BioAssay
